From PubChem BioAssay AID1259343 (VanderVen Lab, College of Veterinary Medicine, Cornell …, 2017) come the findings set out here.

The term inhibition denotes the relative decrease from the control value, in per cent.

Structures are written as SMILES. Out of some 6,200 compounds screened, about 2,900 (47%) were called active. So high a share suggests a set chosen from earlier hits. Some of the results follow. A number with no mark means an inactive call. Cut-off read from the data, not from the text of the source: active = inhibition above about 50%; inactive = the rest.

This test is described as follows: Mycobacterium tuberculosis growth inhibition, primary screen (AID 1259343). The following applies: inhibition: at 10 µM, active compounds read high; outcome: 10 uM.
Take `COc1ccc2cc(C(=O)NNC(=O)c3ccccn3)c(C)nc2c1`: the inhibition was 0.1%.

Regarding `Cc1ccc(NC(=O)N(C)Cc2cccc(F)c2)c(Cl)c1`, the inhibition is 9.23%.

Turning to `CN(Cc1ccsc1)C(=O)c1cccc2c(=O)c3ccccc3[nH]c12`, the inhibition was 43.6%.

Take `CC1Cc2cc(S(N)(=O)=O)ccc2N1CCCc1ccccc1` (configuration not stated): the inhibition is -10.1%.

`Oc1cccc(OCc2cccc(C(F)(F)F)c2)c1`: the inhibition was 89.2% (active).

In the case of `Fc1cc(F)cc(Oc2ccc3c(C4CC4)noc3n2)c1`, the inhibition is 95.3% (active).

As to `O=C(Cc1ccc(Br)cc1)NC1CCCC1`, the inhibition was 82.1% (active).

In the case of `CCCCNC(=S)NN=Cc1ccc(C)s1`, the inhibition is 71% (active).

Consider `CC(C)(C)c1csc(-c2cccc(OCC(N)=O)c2)n1`, for which the inhibition was 35.2%.

On to `Oc1c(Br)cc(C=NNc2ccccn2)cc1Br`, for which the inhibition is 97.7% (active).

In the case of `Cc1cccc(-c2ccc(NC(=O)C3CCN(Cc4nccs4)CC3)cc2)c1`, the inhibition is 37.9%.

With `C[n+]1c2cc(N)ccc2cc2ccc(N)cc21`, the inhibition is 92% (active).

`O=C(C=Cc1ccc([N+](=O)[O-])cc1)c1ccc(F)cc1`: the inhibition was 25.8%.

On to `COC(=O)c1c(NC(=O)c2ccccc2Cl)sc2c1CCCC2`, for which the inhibition was 98.2% (active).

On to `Cc1cccc(C)c1NC(=O)C[N+](C)(C)C`, for which the inhibition is 65.2% (active).

Consider `O=C(COC1CCCCC1)Nc1ccc(-c2nccs2)cc1`, for which the inhibition was -7.41%.

In the case of `Cc1cc(C)n(C(C)CNS(=O)(=O)c2ccc(C)c(C)c2)n1` (configuration not stated), the inhibition was -27.8%.

In the case of `CC(C)N1C(=O)c2ccccc2NS1(=O)=O`, the inhibition was 72.9% (active).

In the case of `Cc1cc(NC(=O)c2cccc([N+](=O)[O-])c2C)n(-c2nc(C)c(C)c(=O)[nH]2)n1`, the inhibition is 98.3% (active).

Regarding `O=C(NCc1ccccn1)Nc1cc(F)c(N2CCCC2)c(F)c1`, the inhibition was 38.7%.

Consider `CC(NC(=O)c1ccc(Cl)c([N+](=O)[O-])c1)c1ccccc1` (configuration not stated), for which the inhibition is 100% (active).

With `O=C(C=Cc1ccco1)Nc1sc2c(c1C(=O)O)CCCC2`, the inhibition is 8.18%.

Regarding `O=C(O)CCc1nnc(SCc2cccc(Cl)c2)[nH]c1=O`, the inhibition was 34.4%.

With `COc1ccc2nc(C(=O)NCC(C)c3ccccc3)ccc2c1` (configuration not stated), the inhibition is 52.4% (active).

For `O=C(Nc1cccc(-c2cccc(Cl)c2)c1)C1CCN(C2CCOCC2)CC1`, the inhibition is 88.7% (active).

Take `CCC1C=CCN1C(=O)c1cc(COc2ccc3sc(C)nc3c2)on1` (configuration not stated): the inhibition was 94.8% (active).

Turning to `O=C(/C=C/c1ccc(O)cc1)c1ccccc1O`, the inhibition is 47.6%.

For `CC1CCCC(NC(=O)c2cc3c(s2)CSC3)C1C` (configuration not stated), the inhibition is 55.5% (active).

With `CC(C)(C)c1cc2nc(C(=O)O)cc(-c3cccc(F)c3)n2n1`, the inhibition is 64.4% (active).

Take `CC1CN=C(Nc2ccc(C(C)C)cc2)S1` (configuration not stated): the inhibition was 6.24%.

Take `c1coc(-c2cc(CSc3nnc(Cc4cccs4)n3C3CC3)no2)c1`: the inhibition was -54.4%.

With `Fc1ccccc1-c1cnnc(NCCc2cccc(Cl)c2)n1`, the inhibition was 37.3%.

`O=C(CSc1ncc(-c2ccc([N+](=O)[O-])cc2)[nH]1)NC(C(=O)O)(c1ccccc1)c1ccccc1`: the inhibition was -11.4%.

`O=C1OC(c2ccccc2Br)=NC1=Cc1ccc2ccccc2c1`: the inhibition is -28.9%.

For the molecule `N#Cc1cccc(NN=C2CCN(c3ccc(F)cc3)CC2)c1`, the inhibition is 95.8% (active).

In the case of `COc1ccc2nc(-n3nc(C)cc3NC(C)=O)sc2c1`, the inhibition was 86% (active).

As to `O=S(=O)(Nc1ccc(Br)cc1Cl)c1ccc(F)cc1`, the inhibition was 50.5% (active).

With `COc1ccc(Oc2ccc(C(=O)N[C@H]3CCCC[C@@H]3O)cc2)cc1`, the inhibition was 80.8% (active).

Turning to `COc1cc(/C=C/CN2CCCC(C(=O)Nc3ccc(-c4ccco4)cc3)C2)ccc1O` (configuration not stated), the inhibition was 45.7%.

With `O=C(O)Cc1ccc([N+](=O)[O-])cc1Sc1ccc(Cl)cc1`, the inhibition was 54.2% (active).

Regarding `CCn1cc(CNC(=O)CCc2nnc(CCC3CCCCC3)o2)cn1`, the inhibition was 76.4% (active).

For the molecule `CCCCCCn1c(N2CCN(Cc3ccc(Cl)c(Cl)c3)CC2)nc2c1c(=O)[nH]c(=O)n2C`, the inhibition is 9.32%.

For the molecule `O=C(/C=C/c1ccc(O)c(O)c1)OCCc1ccccc1`, the inhibition is 102% (active).

Consider `O=C(Nc1ccccc1-c1cn2c(CN3CCNCC3)csc2n1)c1cnc2ccccc2n1`, for which the inhibition is 74.8% (active).

As for `CC(O)CN1CCN(C(=O)c2cc(Cl)c(Cl)n2C)CC1` (configuration not stated), the inhibition is -16.4%.

In the case of `CCN(CC(=O)Nc1ccc(C#N)cc1)C1CCCCC1`, the inhibition is -29.6%.

With `CCCOC(=O)COc1ccc2c(oc(=O)c3ccccc32)c1C`, the inhibition was 84% (active).

Consider `CC1(C)OCC(CN2C(=O)c3ccccc3NC2c2c[nH]c3cnc(OCc4ccccc4)cc23)O1` (configuration not stated), for which the inhibition was 32.8%.

For the molecule `c1cn(-c2ccc(Oc3ccc4c(C5CC5)noc4n3)cc2)cn1`, the inhibition was 33.5%.

Consider `CN(Cc1ccc(-n2cccn2)cc1)S(=O)(=O)c1cccs1`, for which the inhibition is 10.7%.

Take `CCCc1cc(=O)[nH]c(-n2nc(C)cc2NC(=O)c2ccc(C(F)(F)F)cc2)n1`: the inhibition was 102% (active).

On to `CCCc1cc(=O)[nH]c(-n2nc(C)cc2NC(=O)c2cc(OC)c(OC)c(OC)c2)n1`, for which the inhibition was 100% (active).

Turning to `COCCNc1cc(C)nc2c(-c3ccc(Cl)cc3)cnn12`, the inhibition was 98.7% (active).

Consider `O=C(NS(=O)(=O)c1cncc(Br)c1)c1ccc(OC(F)(F)F)cc1`, for which the inhibition was 18.9%.

On to `Cc1c(C(=O)NC(C)c2cccc(Cl)c2)oc2c1C(=O)CCC2` (configuration not stated), for which the inhibition is 1.37%.

As to `Cc1cnc(NC(=O)CCc2nc(C(C)(C)C)no2)s1`, the inhibition was -2.31%.

Regarding `COc1cccc(NC(=O)N2CCc3nc(Nc4cc(Cl)cc(Cl)c4)ncc3C2)c1`, the inhibition is 33.2%.

On to `NC(=S)c1cc2ccccc2oc1=O`, for which the inhibition is 101% (active).

Regarding `Cc1cc(C(=O)NCCc2ccccc2)n2nc(-c3ccccc3)cc2n1`, the inhibition is 81.8% (active).

Turning to `COc1ccc(N2C(=O)C3N=NN(Cc4ccccc4)C3C2=O)cc1Cl` (configuration not stated), the inhibition was 20.8%.

For the molecule `O=C(NCCc1ccc(Cl)s1)c1ccc(Cl)o1`, the inhibition is 79.6% (active).

With `CC1Cc2cc(-c3cc(CC(=O)NCc4cccnc4)no3)ccc2O1` (configuration not stated), the inhibition was 37.3%.

Take `O=C(CCc1nnc(Cc2ccc(-c3ccccc3)cc2)o1)NCc1cccnc1`: the inhibition entry was “inactive”.

Turning to `CC(=O)N1CCN(CC(=O)Nc2nc3ccc(F)cc3s2)CC1`, the inhibition was 15.5%.

With `CC(OC(=O)c1ccco1)C(=O)Nc1ccc(OC(F)F)c(Cl)c1` (configuration not stated), the inhibition was 4.36%.

Consider `Cc1ccc(S(=O)(=O)NC(=O)c2ccccc2)cc1C(C)C`, for which the inhibition was 72.5% (active).

Turning to `Cc1cc(C2=NNC(=NCC3CCCO3)SC2)c(C)n1Cc1cccs1` (configuration not stated), the inhibition was 23.6%.

In the case of `CCOC(=O)c1nn(-c2cccc(C)c2)c(=O)c2c(N)scc12`, the inhibition was 89.5% (active).

For the molecule `COC(=O)C(C)Sc1ncnc2sc(C)c(C)c12` (configuration not stated), the inhibition is -21%.

As to `CC(C)C1Oc2ccccc2C2CC(c3ccccc3)=NN21` (configuration not stated), the inhibition was 63.4% (active).

With `C=C1N(C)c2cc([N+](=O)[O-])c(N)cc2C1(C)C`, the inhibition is 64.8% (active).

As for `CC(C)c1cc(=O)[nH]c(-n2nc(-c3cccs3)cc2N)n1`, the inhibition was 1.53%.

`COc1ccc(-c2nc3ccccc3c(=O)o2)cc1[N+](=O)[O-]`: the inhibition is 83.1% (active).

As for `NS(=O)(=O)N1CCC(C(=O)Nc2ccc(-c3ccccc3)cc2F)CC1`, the inhibition is -3.6%.

For the molecule `Cc1cc(NC(=O)c2cccs2)n(-c2nc(C)c(C)c(=O)[nH]2)n1`, the inhibition was 98.8% (active).

For `O=[N+]([O-])c1cc(Cl)ccc1Oc1ccc2ccccc2c1`, the inhibition was 77.2% (active).

`O=C(Nc1cccc(-c2cccc(Cl)c2)c1)C1CCN(C(=O)c2ccccc2)CC1`: the inhibition was 85.9% (active).

Take `CC(C(=O)Nc1cccc(Cl)c1)N(C)Cc1cccs1` (configuration not stated): the inhibition is 5%.

As to `O=C(NCCCc1ccccc1)c1cc(=O)c(OCc2ccccc2)co1`, the inhibition is 99.7% (active).

With `CC(On1nnc2ccc(Cl)cc21)C(=O)NC(=O)NC1CCCCC1` (configuration not stated), the inhibition is 27.5%.

In the case of `COc1ccc(OCCOc2ccc(Cl)c(C)c2)cc1`, the inhibition was 80.7% (active).

For `CC(C)N1C(=O)C(=Cc2ccc(O)cc2)SC1=S`, the inhibition was 36.9%.

In the case of `CC(C)OCCCNC(=O)Cc1cc(-c2ccc(F)cc2F)on1`, the inhibition is 36.4%.

Consider `Cc1ccc(Sc2ccc(NC(=O)Cn3cnnn3)cc2)cc1C`, for which the inhibition is 4.65%.

Consider `Brc1ccccc1CSc1nnc(-c2ccc3c(c2)OCO3)o1`, for which the inhibition is 99.6% (active).

As to `Cc1c(C(=O)NC2CCCCC2)oc2ccccc12`, the inhibition was 90.9% (active).

Take `O=C(Nc1nccn1CC1CC1)c1cc(F)c(Cl)cc1Cl`: the inhibition is 94.8% (active).

In the case of `O=C(Cc1cccc(Cl)c1)N1CCOC(COc2cccc(C(F)(F)F)c2)C1` (configuration not stated), the inhibition was 17.4%.

Consider `CN(Cc1ccsc1)C(=O)CCc1nnc(CCCc2ccccc2)o1`, for which the inhibition entry was “inactive”.

On to `OC(COc1ccc(Cl)cc1)CSc1ccc(Br)cc1` (configuration not stated), for which the inhibition is -20.4%.

Consider `Cc1ccc(C)c(-c2csc(NC(=O)c3cccs3)n2)c1`, for which the inhibition is 42.1%.

Turning to `c1ccc(-c2cn3c(n2)CCc2ccc4cccnc4c2-3)cc1`, the inhibition is 16.6%.

On to `OCCN=Cc1cn(-c2ccccc2)nc1-c1ccc(Cl)cc1`, for which the inhibition is 59.3% (active).

On to `CCNc1nc(=S)[nH]c2ccccc12`, for which the inhibition was -44.3%.

As to `N#Cc1ccc(NC2CCN(c3ncccn3)CC2)cc1C(F)(F)F`, the inhibition was 26.1%.

With `O=C(Nc1ccc(Oc2ccccc2F)cc1)C1CCN(C(=O)C#Cc2ccccc2)CC1`, the inhibition is 89.6% (active).

Take `CCN1CCc2c(sc(NC(C)=O)c2-c2nc3ccccc3s2)C1`: the inhibition is 79.4% (active).

Consider `NS(=O)(=O)c1ccc(N2CCN(c3cccc(Cl)c3)CC2)nc1`, for which the inhibition was 52.9% (active).

For the molecule `O=C(NCc1ccccc1F)c1cccc(COCC(F)(F)C(F)F)c1`, the inhibition is 68.7% (active).

Regarding `O=C(c1ccco1)N1CCCC2(CCCCC2)C1`, the inhibition is -18%.

Take `NC(=O)C1CCN(CC(=O)Nc2oc3ccccc3c(=O)c2-c2ccccc2)CC1`: the inhibition was 12.8%.

For `c1ccc(-c2cnc(CSc3nnnn3C3CC3)o2)cc1`, the inhibition was 18.6%.

Turning to `CCN(CC(C)C#N)C(=O)Nc1ccc(-c2csnn2)cc1` (configuration not stated), the inhibition is 80.5% (active).

`O=c1c(-c2ccccc2)c1-c1ccccc1`: the inhibition is 86.5% (active).

Regarding `O=C(Cc1cc(-c2ccc(F)cc2F)on1)NCCc1ccccc1`, the inhibition is 93.5% (active).

As to `FC(F)Oc1ccc(NC(=S)Nc2ccc3cn[nH]c3c2)cc1`, the inhibition is -5.27%.

As to `CCc1ccc(C(=O)Nc2ccc(Br)cc2)s1`, the inhibition was 73.9% (active).
